Source: PubChem BioAssay (National Center for Advancing Translational Sciences (NCATS))
Compounds with a hit are over-represented: about 11% of the library has one in this group of screens.
HEK cytotox: kills HEK 293 cells. HEK 293 viability, ATP luminescence (CellTiter-Glo), 48-72 h. Potency, µM (series often up to 115 µM), actives largely listed as inhibitors. actives 6.6% (n = 94,000). AID 1345083; further: nearly all actives have a fitted effect of over 60% in size
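Pintool-delivered compounds were incubated with HEK 293 cells (250 cells/well) at 37 degree Celsius for 48 or 72 hr. ATP-dependent luminescence (CellTiter-Glo) then reported remaining viable cells.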
hNpr1 antagonist: blocks ANP-stimulated signaling of human Npr1 receptor; AID 1347048; Potency, µM (highest dose often 46.3 µM), most hits filed as inhibitors; actives 1.6% (n = 76,000); HEK293 hNpr1 GloSensor cGMP, ANP-stimulated luminescence; P16066; calls by dose curve; further: nearly all actives have a fitted effect of over 60% in size
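Compound pre-incubated 30 min at room temperature on GloSensor-loaded HEK293 cells stably carrying hNpr1 and the pGS-40F cGMP biosensor. Stimulation uses hNppA at 0.1 nM final; luminescence is taken at baseline and 20 min post-agonist.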
Luciferase inh: blocks purified firefly luciferase enzyme activity | AID 1347043 | P08659 | actives 2.5% (n = 76,000) | purified P. pyralis luciferase, luminescence, biochemical | Potency, µM (doses to about 115 µM), actives largely listed as inhibitors; further: nearly all actives have a fitted effect of over 65% in size
Target sequence (P08659 whole entry, looked up): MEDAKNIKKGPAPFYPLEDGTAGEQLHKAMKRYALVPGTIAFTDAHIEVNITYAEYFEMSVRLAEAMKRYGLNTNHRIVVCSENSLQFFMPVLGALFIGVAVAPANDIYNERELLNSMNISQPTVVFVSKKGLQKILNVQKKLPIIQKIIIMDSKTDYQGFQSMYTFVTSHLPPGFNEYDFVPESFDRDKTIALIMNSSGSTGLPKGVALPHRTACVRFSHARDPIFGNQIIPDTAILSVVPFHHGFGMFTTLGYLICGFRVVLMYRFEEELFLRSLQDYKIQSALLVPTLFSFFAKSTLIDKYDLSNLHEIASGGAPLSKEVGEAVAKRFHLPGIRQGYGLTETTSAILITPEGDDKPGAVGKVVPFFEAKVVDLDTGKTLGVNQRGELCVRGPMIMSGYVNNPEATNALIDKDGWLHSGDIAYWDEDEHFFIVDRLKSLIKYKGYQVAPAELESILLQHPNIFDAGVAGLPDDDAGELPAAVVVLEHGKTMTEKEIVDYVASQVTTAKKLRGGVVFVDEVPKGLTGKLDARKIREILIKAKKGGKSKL
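Purified P. pyralis luciferase (10nM final) in 50mM Tris acetate pH 7.5, 10mM Mg acetate, 0.01% Tween-20, 0.05% BSA with 10uM D-luciferin and 10uM ATP. Compounds titrated qHTS. Luminescence imaged on CCD.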
3T3 cytotox: kills NIH 3T3 cells | NIH 3T3 viability, CellTiter-Glo ATP luminescence, 48-72 h | Potency, µM (top dose mostly 96.7 µM), actives largely listed as inhibitors | actives 4.3% (n = 94,000); further: nearly all actives have a fitted effect of over 55% in size
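First NIH 3T3 cells are plated at 400 cells/well; next compound is pinned in; then plates incubate 48 or 72 hr at 37 °C; finally CellTiter-Glo is added and luminescence read after 10 min.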
A number is an active result; n = inactive; u = inconclusive; x = not tested or not shown. Unless noted, the call rests on the fitted dose curve; in most records, active means well fitted curve in the direction sought with a large enough effect; inconclusive means small, poorly fitted or top-dose-only effect, or another doubt; inactive means no such curve, though single readings can be large; an effect the other way counts as inactive or inconclusive.

SMILES	HEK cytotox	hNpr1 antagonist	Luciferase inh	3T3 cytotox
COc1ccc2cc(CN3CCC(OC)CC3)c(-c3cccc(C)c3)nc2c1	u	n	n	n
O=C(c1ccc(F)cc1)N1CCc2nc(-c3ccccc3)nc(-c3ccc(Cl)cc3)c2C1	u	n	n	u
CCOC(=O)[C@@H]1[C@@H](O)C(=O)N(Cc2ccccc2)C12CCN(C(=O)CCc1ccccc1)CC2	n	x	x	u
CC(C)CCNC(=O)c1c(OCC2CC2)cc(=O)n2c1CCCCC2	u	n	n	35µM
COc1ccc(-c2ccc3nc(-c4ccc(F)c(F)c4)oc3c2)c(OC)c1OC	89.1µM	n	n	u
OCc1cccc(-c2ccc3ncc(Nc4cccc(C(F)(F)F)c4)n3n2)c1	u	n	n	50.1µM
COc1ccc(OC)c(CN2CCNc3cc(-c4ccnc(C)c4)ncc3C2)c1	100µM	n	u	u
Cc1cccc(-c2cccc(CN3CCC(NC(=O)C4CCCC4)CC3)c2)c1	n	x	x	n
COc1cccc(CN2CC[C@H](c3nc4ccccc4s3)C2)c1	100µM	n	25.1µM	u
COc1ccc(C(=O)N2CCC3(CC2)COc2ccccc2C(=O)N3)cc1	n	n	n	n
COc1cc(OC)cc(OCc2nc3c(n2Cc2ccccc2)C(=O)N(Cc2cccc(Cl)c2)CCN3)c1	40µM	n	n	22µM
COc1ccccc1Nc1ncc2c(n1)CN(C(=O)Cc1ccc3c(c1)OCO3)CCN2	u	n	n	n
Cc1ccc(-c2cc(N3CCCN(C(=O)c4cccc(N(C)C)c4)CC3)n[nH]2)cc1C	u	u	u	40µM
Cc1ccc(-c2c(C(=O)NCc3ccccn3)nc3sccn23)cc1	79.4µM	x	x	u
O=C(NC1CCCN(c2ccc3nnc(C4CC4)n3n2)C1)c1ccccc1 (centres undefined)	n	x	x	n
Cc1noc(-c2cccn3c(CNC(=O)c4ccccc4)nnc23)n1	n	n	n	n
COc1ccc(Cc2nnc3ccc(C(=O)NCc4ccc(F)cc4)cn23)cc1	n	x	x	u
COCCN1Cc2ccc(NCc3ccccc3)nc2C(C)(C(=O)NCc2ccccc2)C1 (centres undefined)	50µM	n	n	45µM
COc1ncccc1C(=O)N1CCC(CCC(=O)N2CCC(Cc3ccccc3)CC2)CC1	35µM	u	n	u
Cc1cc(C)cc(C(=O)NCCn2cccc2-c2nc(-c3ccc4c(c3)OCO4)no2)c1	u	n	u	u
Cc1[nH]cnc1CN1CCc2nc(C(=O)Nc3cccc(C(F)(F)F)c3)oc2CC1	u	n	n	u
Cc1nn(-c2ccccc2)c(C)c1[C@@H]1C=C[C@@H](NCc2ccc(F)cc2)C1	63µM	n	u	u
COc1ccc(C(=O)N2CC(Oc3ccccc3-c3nc(-c4ccccc4)no3)C2)cc1	28µM	n	u	32µM
Cc1ccc(-c2cc(C(=O)N3CCOCC3)c3cnn(C)c3n2)cc1	n	x	x	n
COc1ccc(-c2c(C(=O)NCc3ccccc3)nc3sccn23)cc1	n	x	x	u
SMILES	HEK cytotox	hNpr1 antagonist	Luciferase inh	3T3 cytotox
Cc1nn(-c2ccc(F)cc2)c(C)c1[C@@H]1C=C[C@@H](NC(=O)CC(C)(C)CC(=O)O)C1	n	n	n	u
O=C(c1ccc(F)cc1)N1CCCC(C(=O)N2CCC(N3Cc4cccn4C3=O)CC2)C1 (centres undefined)	n	x	x	n
Fc1ccc(CN2CC[C@H](c3nc4ccccc4s3)C2)cc1F	100µM	n	44.7µM	u
CC1=C[C@@H](CNC(=O)CCC(=O)O)[C@H](C(C)C)C[C@H]1CC(=O)N(C)Cc1ccccc1	n	n	n	n
O=C1Cc2c(-c3ccccc3Cl)n[nH]c2CN1CC1CC1	u	n	n	u
Cc1ccccc1-c1cc(-c2c(C)noc2C)c2cncn2c1	45µM	n	n	u
Cc1cc(Cl)ccc1NC(=O)N1C[C@H](c2nc(-c3cccnc3)no2)[C@@H](C)C1	45µM	n	n	n
COc1ccc(CN2CCNc3cc(-c4ccnc(C)c4)ncc3C2)cc1	89µM	n	u	u
O=C(C[C@@H]1CCNC[C@@H]1Cc1cc(-c2ccccc2)on1)NCc1cccs1	89µM	n	n	u
c1ccc(CCc2noc(-c3ccc(NCCN4CCCC4)nc3)n2)cc1	u	n	u	u
CNC(=O)c1cc(C2CC2)nc2c1c(C1CCN(C(=O)Nc3ccccc3)C1)nn2C (centres undefined)	u	x	x	n
CC(c1nccs1)N(C)C(=O)c1csc2nc(-c3ccccc3Cl)cn12 (centres undefined)	22.4µM	n	u	50.1µM
COC(=O)CNC(=O)c1cc(-c2ccc(Cl)nc2)nc2c1cnn2C	n	x	x	31.6µM
CC1(C(=O)N2CCOc3c(O)cc(-c4cccc(Cl)c4)cc3C2)CCCO1 (centres undefined)	45µM	n	n	u
Cc1ccc(-c2ccccc2CN2CCN(C(=O)NC3CCCC3)CC2)cc1Cl	22.4µM	x	x	20µM
Cc1c(-c2ccccc2F)[nH]c2ccc(CNC(=O)CCN3CCCC3=O)cc12	u	n	28µM	n
COc1ccc(C(=O)NC2CCCN(Cc3ccc(-c4cc(C)cc(C)c4)cc3)C2)cc1 (centres undefined)	n	x	x	n
COc1ccc(CCc2nc3nccc(-c4ccc5c(c4)OCCCO5)n3n2)cc1OC	45µM	n	u	u
O=C(Cn1nc2c(cc1=O)CCCCC2)N1CCSCC1	n	n	n	n
CN(Cc1ccccc1Cl)Cc1cccn1C	n	n	n	n
COc1cccc(NC(=O)[C@@H]2C[C@@H](c3ccc(F)cc3)N(CCOc3ccccc3)C2)c1	39.8µM	u	n	u
O=C(NC1CC1)c1nc(-c2ccc(Cl)cc2Cl)c2ccccn12	35µM	n	n	u
COc1cccc(Nc2cc3c(cn2)CN(Cc2ccncc2)CCN3)c1	u	n	u	u
CC(C)(C)C(=O)NCCNC(=O)c1cccc(-c2ccc(C(F)(F)F)cc2)c1	25µM	x	x	45µM
Cc1ccc(-c2noc([C@@H]3Cc4nc[nH]c4CN3C(=O)c3ccccc3)n2)cc1	n	n	39.8µM	n
SMILES	HEK cytotox	hNpr1 antagonist	Luciferase inh	3T3 cytotox
COc1cccc(-c2cc(C(=O)N3CCC(C#N)CC3)c3cnn(C)c3n2)c1	n	x	x	n
COc1ccc(NC(=O)O[C@@H]2C=C[C@H](c3c(C)nn(-c4ccccc4C)c3C)C2)cc1	u	n	n	u
COc1ccc(C(=O)N2CCC(Oc3ccc(-c4noc(C(C)C)n4)cc3)C2)cc1 (centres undefined)	39.8µM	u	n	u
O=C(NC1CCN(c2cc(-c3ccc(Cl)cc3)[nH]n2)C1)c1ccc2cc[nH]c2c1 (centres undefined)	u	n	n	u
CCc1nc2c(c(-c3ccc(O)cc3)n1)CN(Cc1ccc(C(F)(F)F)cc1)CC2	u	n	n	u
O=C(CCn1cnnn1)N1CCCC(CCc2cccc(C(F)(F)F)c2)C1 (centres undefined)	18µM	n	n	u
